From PubChem BioAssay (NCATS)
Inconclusive results are not listed. A call without a number means that no potency is given here. Activity calls are given as the source filed them. The call rests on the fitted dose curve; in most records, active means well fitted curve in the direction sought with a large enough effect; inconclusive means small, poorly fitted or top-dose-only effect, or another doubt; inactive means no such curve, though single readings can be large; an effect the other way counts as inactive or inconclusive.

Columns and labels:
[1] = qHTS of pediatric cancer cell lines to identify multiple opportunities for drug repurposing: Primary screen for SK-N-MC cells (AID 1347093); further: potency means the concentration at half of the fitted maximal effect
Summary of the method: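 Metabolically active cells were quantified by ATP-dependent luminescence (CellTiter-Glo, 15 min at room temperature) following 48 h treatment. Cells had been plated at 500-1,000 per well and settled for 5 h beforehand.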

[2] = qHTS of pediatric cancer cell lines to identify multiple opportunities for drug repurposing: Primary screen for BT-37 cells (AID 1347094); further: potency means the concentration at half of the fitted maximal effect
Summary of the method: (§1)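 Plated cells (500-1,000 per well, growth media) were allowed to settle for 5 hours, treated with compound dilutions for 48 hours, then lysed with CellTiter-Glo for 15 min at room temperature before luminescence reading.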

[3] = qHTS of pediatric cancer cell lines to identify multiple opportunities for drug repurposing: Primary screen for SK-N-SH cells (AID 1347098); further: nearly all actives have a fitted effect of over 65% in size; further: potency means the concentration at half of the fitted maximal effect
Summary of the method: (§2)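 Cells (500-1,000/well) rested 5 h, then received compounds for 48 h; metabolically active cells were measured by CellTiter-Glo luminescence. Final concentrations spanned up to 46 µM (MIPE, 11-point) or 0.59 nM-46 µM (NPC, 8-point) in primary screens, 11-point in follow-ups.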

[4] = qHTS of pediatric cancer cell lines to identify multiple opportunities for drug repurposing: Primary screen for NB1643 cells (AID 1347099); further: nearly all actives have a fitted effect of over 50% in size; further: potency means the concentration at half of the fitted maximal effect
Summary of the method: as §1

[5] = qHTS of pediatric cancer cell lines to identify multiple opportunities for drug repurposing: Primary screen for LAN-5 cells (AID 1347100); further: potency means the concentration at half of the fitted maximal effect
Summary of the method: (§3)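 Viability after 48 h compound treatment at 37C, 500-1,000 cells/well, read as ATP luminescence with CellTiter-Glo. Primary screens used 11-point (MIPE, 0.78 nM-46 µM) or 8-point (NPC, 0.59 nM-46 µM) final concentrations; follow-up screens used 11-point dilutions.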

[6] = qHTS of pediatric cancer cell lines to identify multiple opportunities for drug repurposing: Primary screen for BT-12 cells (AID 1347101); further: nearly all actives have a fitted effect of over 25% in size; further: potency means the concentration at half of the fitted maximal effect
Summary of the method: as §2

[7] = qHTS of pediatric cancer cell lines to identify multiple opportunities for drug repurposing: Primary screen for Rh18 cells (AID 1347102); further: nearly all actives have a fitted effect of over 65% in size; further: potency means the concentration at half of the fitted maximal effect
Summary of the method: as §3

[8] = qHTS of pediatric cancer cell lines to identify multiple opportunities for drug repurposing: Primary screen for Saos-2 cells (AID 1347097); further: nearly all actives have a fitted effect of over 40% in size; further: potency means the concentration at half of the fitted maximal effect
Summary of the method: as §1

[9] = qHTS of pediatric cancer cell lines to identify multiple opportunities for drug repurposing: Primary screen for NB-EBc1 cells (AID 1347095); further: potency means the concentration at half of the fitted maximal effect
Summary of the method: as §1

[10] = qHTS of pediatric cancer cell lines to identify multiple opportunities for drug repurposing: Primary screen for U-2 OS cells (AID 1347096); further: nearly all actives have a fitted effect of over 50% in size
Summary of the method: as §3

Structure (SMILES) | Potency [1] | Potency [2] | Potency [3] | Potency [4] | Potency [5] | Potency [6] | Potency [7] | Potency [8] | Potency [9] | Potency [10]
COCCc1ccccn1 | inactive | inactive | inactive | inactive | inactive | inactive | inactive | – | – | –
CC[C@@]1(O)C(=O)OCc2c1cc1n(c2=O)Cc2c-1nc1ccccc1c2/C=N/OC(C)(C)C | 0.0211 µM (active) | 0.0309 µM (active) | 0.194 µM (active) | 0.0531 µM (active) | 0.0211 µM (active) | 0.246 µM (active) | – | 0.0596 µM (active) | – | –
CCOC(=O)N1CCC(Nc2ccc(Cl)cc2N)CC1 | 10.6 µM (active) | – | 19.4 µM (active) | 8.41 µM (active) | 2.66 µM (active) | 4.9 µM (active) | – | – | 6.68 µM (active) | inactive
O=C(Nc1ccc(S(=O)(=O)N2CCOCC2)cc1)c1cc(Cl)ccc1NS(=O)(=O)c1ccc(Cl)s1 | 18.8 µM (active) | inactive | inactive | – | inactive | inactive | inactive | – | – | inactive
CC[C@@H]([C@H](C)O)n1ncn(-c2ccc(N3CCN(c4ccc(OC[C@@H]5CO[C@@](Cn6cncn6)(c6ccc(F)cc6F)C5)cc4)CC3)cc2)c1=O | 11.9 µM (active) | – | inactive | – | – | – | inactive | – | – | –
CC(C)(C)c1cc(C=O)cc(C(C)(C)C)c1O | inactive | inactive | – | inactive | inactive | inactive | inactive | – | – | inactive
Cc1nc(C2CCCCC2)c(-c2ccc(S(N)(=O)=O)c(F)c2)o1 | inactive | inactive | – | inactive | inactive | – | inactive | – | – | inactive
CCC(CN)=C(c1ccccc1)c1ccccc1 | – | inactive | – | – | inactive | – | inactive | inactive | inactive | inactive
C[C@@H](O[C@H]1OCCN(Cc2n[nH]c(=O)[nH]2)[C@H]1c1ccc(F)cc1)c1cc(C(F)(F)F)cc(C(F)(F)F)c1 | – | 21.9 µM (active) | 34.4 µM (active) | – | – | – | 23.7 µM (active) | 11.9 µM (active) | 18.8 µM (active) | –
CC(=O)OCC[N+](C)(C)C | – | inactive | inactive | inactive | inactive | inactive | inactive | inactive | inactive | inactive
CN1CCC(Nc2ncc3ncnc(Nc4ccc(F)c(Cl)c4)c3n2)CC1 | – | 17.4 µM (active) | 17.2 µM (active) | inactive | – | – | – | inactive | inactive | –
COc1ccccc1N1CCN(CC(O)COc2cc(OC)c(OC)c(OC)c2)CC1 (centres undefined) | – | inactive | inactive | – | inactive | inactive | inactive | inactive | inactive | inactive
O=C(COCCOCCOCC(=O)Nc1c(I)cc(I)c(C(=O)O)c1I)Nc1c(I)cc(I)c(C(=O)O)c1I | – | inactive | inactive | inactive | inactive | inactive | inactive | inactive | inactive | inactive
Cc1ncc([N+](=O)[O-])n1C | – | inactive | inactive | inactive | inactive | inactive | inactive | inactive | inactive | –
CCOC(=O)c1cc(=O)c2c(OCC(COc3cccc4oc(C(=O)OCC)cc(=O)c34)OC(=O)[C@@H](N)CCCCN)cccc2o1 | – | inactive | inactive | inactive | inactive | inactive | inactive | inactive | inactive | inactive
CN1C(=O)CC(C)(c2ccccc2)C1=O (centres undefined) | – | inactive | – | inactive | inactive | inactive | inactive | – | inactive | inactive
CC(C)(c1ccc(O)cc1)c1ccc(O)cc1 | – | inactive | – | inactive | inactive | – | inactive | – | inactive | inactive
Cc1ccccc1C(=O)N1CC/C(=N\OS(=O)(=O)O)c2ccc(Cl)cc21 | – | inactive | – | inactive | inactive | inactive | inactive | inactive | inactive | inactive
COc1ccc(OC(=O)N(CC(=O)O)Cc2ccc(OCCc3nc(-c4ccccc4)oc3C)cc2)cc1 | – | inactive | inactive | inactive | inactive | inactive | inactive | – | inactive | inactive
Cc1ccc(CCn2c3c(c4cc(Cl)ccc42)CN(C)CC3)cn1 | – | inactive | – | inactive | inactive | – | inactive | inactive | inactive | inactive
